This is part of a sample that, as a whole, favours compounds with a hit. Of some 83,000 tested, about 20% had one in any assay.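 Testing used 96-well plates and a 48-hour single-concentration exposure. Example: -40 means 40% of the starting cells died.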 The source made the active and inactive calls. The calls were made as follows: active = growth percent below 10; inactive = the rest.
Columns and labels:
Assay in all cases: NCI-60 one-dose screen, 48 h (100 = growth as untreated, 0 = no growth, -100 = all killed)
[1] = system: DU-145 prostate; details: 10 µM unless noted
[2] = system: K-562 leukemia; details: 10 µM unless noted
[3] = system: MALME-3M melanoma; details: 10 µM unless noted
[4] = system: MDA-MB-231 breast; details: 10 µM unless noted
[5] = system: RXF 393 renal; details: 10 µM unless noted
[6] = system: SF-268 CNS; details: 10 µM unless noted
[7] = system: SF-295 CNS; details: 10 µM unless noted
[8] = system: SF-539 CNS; details: 10 µM unless noted
[9] = system: UACC-257 melanoma; details: 10 µM unless noted
[10] = system: M14 melanoma; details: 10 µM unless noted
[11] = system: HCT-15 colon; details: 10 µM unless noted
[12] = system: SNB-75 CNS; details: 10 µM
[13] = system: SNB-19 CNS; details: 10 µM unless noted
[14] = system: U251 CNS; details: 10 µM unless noted
[15] = system: PC-3 prostate; details: 10 µM unless noted
[16] = system: SK-MEL-5 melanoma; details: 10 µM unless noted
[17] = system: UACC-62 melanoma; details: 10 µM unless noted
[18] = system: LOX IMVI melanoma; details: 10 µM unless noted
[19] = system: SK-MEL-28 melanoma; details: 10 µM unless noted
[20] = system: HT29 colon; details: 10 µM unless noted

Measured: growth

COC(=O)C1CCCN1C(=O)[C@@H]1CCCN1C(=O)[C@H](Cc1c[nH]c2ccccc12)NC(=S)Nc1cc(C(F)(F)F)cc(C(F)(F)F)c1 (stereo partly drawn)
inactive: [1] 52.5% | [2] 38.3% | [3] 81.7% | [4] 14.4% | [5] 43.7% | [6] 51.5% | [7] 25.1% | [8] 55.4% | [9] 62.4% | [10] 60.9% | [11] 40% | [12] 55.1% | [13] 49.7% | [14] 35.9% | [15] 20.4% | [16] 58.1% | [17] 63.6% | [18] 36.1% | [19] 80.9%

NC(=O)c1c(NC(=S)Nc2ccc(OC(F)(F)F)cc2)sc2c1CCC1(C2)OCCO1
inactive: [1] 112% | [2] 94.6% | [3] 109% | [4] 98.9% | [5] 116% | [6] 103% | [7] 93.4% | [8] 99% | [9] 97.1% | [10] 97.2% | [11] 97.5% | [20] 95.6% | [13] 97.5% | [14] 97.2% | [16] 98.2% | [17] 77.1% | [18] 98% | [19] 104%

COc1cc2c(cc1O)CCN1C[C@@H](CC(C)C)[C@@H](O)C[C@@H]21
inactive: [1] 111% | [2] 96% | [3] 100% | [4] 103% | [5] 107% | [6] 107% | [7] 97.4% | [8] 96.7% | [9] 99.5% | [10] 100% | [11] 106% | [12] 107% | [13] 102% | [14] 92.1% | [15] 86.3% | [16] 107% | [17] 93.1% | [18] 97.8% | [19] 106%

CCN(CC)CCCC(C)Nc1c2ccc(Cl)cc2nc2cc(OC)c(OC)cc12 (stereo not drawn)
inactive: [1] 22.6% | [6] 33.9% | [7] 44.5% | [9] 46.9% | [14] 16.2% | [15] 16.5% | [16] 45.3%
active: [2] -16.4% | [3] -74.1% | [4] -34.3% | [5] -13.4% | [8] -87.9% | [10] -73.7% | [11] -22.4% | [20] -23.8% | [17] -38% | [18] -53.3% | [19] -74.7%

CCCCC(CC)OC(=O)C(Br)CC (stereo not drawn)
inactive: [1] 107% | [2] 83.8% | [3] 99.9% | [4] 112% | [5] 114% | [6] 98.1% | [7] 97.5% | [8] 98.7% | [9] 104% | [10] 101% | [11] 105% | [12] 90.1% | [13] 110% | [14] 97.2% | [15] 102% | [16] 102% | [17] 106% | [18] 94.1% | [19] 103%

C=C1CCC2C3(C)COC(c4ccc(N(C)C)cc4)OC3CCC2(C)C1C/C=C1/C(=O)OCC1O (stereo not drawn)
active: [1] 7.35% | [5] 1.3% | [15] 9.17%
inactive: [2] 44% | [3] 105% | [4] 85.4% | [6] 74.9% | [7] 95.6% | [8] 99.2% | [9] 49.5% | [10] 71.7% | [11] 57.6% | [12] 73.8% | [13] 85.9% | [14] 51.1% | [16] 60.7% | [17] 63.1% | [18] 11.9% | [19] 94.9%

CCN(CC)CCCNc1nccc2ccc(Cl)cc12
inactive: [1] 113% | [2] 107% | [3] 111% | [4] 87% | [5] 97.6% | [6] 111% | [7] 100% | [8] 104% | [9] 91% | [10] 95% | [11] 104% | [20] 96.9% | [14] 96.8% | [15] 73.6% | [16] 99.3% | [17] 108% | [18] 94.7% | [19] 117%

C=C1c2nc3ccccc3n2C=C(c2ccc(Cl)cc2)N1Cc1ccccc1
inactive: [1] 103% | [2] 59.1% | [3] 94.5% | [4] 85.4% | [5] 65.7% | [6] 90.3% | [7] 89.8% | [8] 96.4% | [9] 75.4% | [10] 85.2% | [11] 78.2% | [20] 77.4% | [13] 85.3% | [14] 90.9% | [16] 79.1% | [17] 71% | [18] 90.5% | [19] 147%

Reference: PubChem BioAssay (NCI)
